Whole data set: some 5,000 sequences, median “log2 normalized fluorescence” near 0.089, cut for the highest 2% near 0.81. Only a selection was taken, and the highest values are over-represented in it overall.
Molecular target: MYC (p64);MAX (p21), in MYC:MAX (human;human, UniProt P01106-1;P61244-2 1-439;1-151, |)
Experiment: protein-binding microarray (anti-MAX antibody); PBM: 15 mM Tris-HCl pH 7.5, 100 mM KCl, 0.075% NP40, 7.5 mM beta-mercaptoethanol, 375 ng/ul BSA, 8 ng/ul poly(dA-dT):(dA-dT), 550 ng complex, 60 min, room tempe; high values mean tight binding
Details: protein: recombinant;recombinant; tags: 6xHis;6xHis; copies: 1;1; label: 3' end of printed strand (linker) attached to glass slide; dsDNA, one strand shown
How it was run: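 Binding, given as log2 normalized fluorescence, was measured on a custom Agilent glass array. The array bore ~5000 unique 12-nt sequences spotted in triplicate and converted to double strands by primer extension. It was incubated with 550 ng of human His-tagged MYC:MAX or MAX:MAX dimers from E. coli for 60 min at room temperature in Tris-KCl buffer, pH 7.5, with NP40, BSA and poly(dA-dT) competitor, and bound protein was detected with anti-MAX and secondary antibodies and scanned at 543 nm.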

Chain of MYC (p64);MAX (p21), in MYC:MAX (P01106 16-454, chain 1 of 2): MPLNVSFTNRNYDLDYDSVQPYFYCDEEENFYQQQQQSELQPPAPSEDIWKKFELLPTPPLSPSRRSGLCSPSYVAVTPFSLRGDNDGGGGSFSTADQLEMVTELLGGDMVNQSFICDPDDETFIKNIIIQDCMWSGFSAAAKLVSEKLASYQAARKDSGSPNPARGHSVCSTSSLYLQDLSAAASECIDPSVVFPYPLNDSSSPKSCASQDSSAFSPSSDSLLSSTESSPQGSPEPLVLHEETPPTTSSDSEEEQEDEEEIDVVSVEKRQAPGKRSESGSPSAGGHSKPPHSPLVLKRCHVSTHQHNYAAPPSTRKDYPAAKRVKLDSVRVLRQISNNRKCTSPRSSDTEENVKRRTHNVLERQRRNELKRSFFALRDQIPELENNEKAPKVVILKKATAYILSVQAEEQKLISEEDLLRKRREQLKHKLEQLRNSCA
Chain of MYC (p64);MAX (p21), in MYC:MAX (P61244 other isoform, or with tags, fused parts or gaps |, chain 2 of 2): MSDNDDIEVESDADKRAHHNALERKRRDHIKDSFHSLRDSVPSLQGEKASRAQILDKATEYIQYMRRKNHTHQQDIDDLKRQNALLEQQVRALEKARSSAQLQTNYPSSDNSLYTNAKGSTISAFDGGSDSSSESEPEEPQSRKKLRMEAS

Sequence | binding signal
CCGGCTGAAACGTGGTCTTAATAGCTAAGATTACTATATCGACG | 0.74 log2 normalized fluorescence
CCGGCATACACGTGGTATTAATAGCTAAGATTACTATATCGACG | 0.842 log2 normalized fluorescence
CCGGCTGACGTCACGTATTAATAGCTAAGATTACTATATCGACG | 0.246 log2 normalized fluorescence
CCGGCAAACACGTGGTATTAATAGCTAAGATTACTATATCGACG | 1.02 log2 normalized fluorescence
CCGGCTGAAGGCGTGTATTAATAGCTAAGATTACTATATCGACG | 0.409 log2 normalized fluorescence
CCGGCTGATATAATGTATTAATAGCTAAGATTACTATATCGACG | 0.0653 log2 normalized fluorescence
CCGGCTGAGTTTCCGTATTAATAGCTAAGATTACTATATCGACG | -0.0243 log2 normalized fluorescence
CCGGCTGACACGTGGTGTTAATAGCTAAGATTACTATATCGACG | 0.534 log2 normalized fluorescence
CCGGCTGAAGGACTGTATTAATAGCTAAGATTACTATATCGACG | 0.0114 log2 normalized fluorescence
CCGGCTCACACGTTTTATTAATAGCTAAGATTACTATATCGACG | 0.662 log2 normalized fluorescence
CCGGCTAGCACGTGGCATTAATAGCTAAGATTACTATATCGACG | 0.803 log2 normalized fluorescence
CCGGCTCATACGTGGTATTAATAGCTAAGATTACTATATCGACG | 0.558 log2 normalized fluorescence
CCGGCTGACACGTGAGGTTAATAGCTAAGATTACTATATCGACG | 0.702 log2 normalized fluorescence
CCGGCTGACACGTGGCGTTAATAGCTAAGATTACTATATCGACG | 0.519 log2 normalized fluorescence
CCGGCTGAAGAGCTGTATTAATAGCTAAGATTACTATATCGACG | 0.00393 log2 normalized fluorescence
CCGGCTCACACGCGGTTTTAATAGCTAAGATTACTATATCGACG | 0.822 log2 normalized fluorescence
CCGGCTCACGATGGGGCTTAATAGCTAAGATTACTATATCGACG | 0.398 log2 normalized fluorescence
CCGGCTAACACGTGATATTAATAGCTAAGATTACTATATCGACG | 0.646 log2 normalized fluorescence
CCGGCTGAACCGATGTATTAATAGCTAAGATTACTATATCGACG | 0.0618 log2 normalized fluorescence
CCGGCCAACACGTTGTATTAATAGCTAAGATTACTATATCGACG | 0.669 log2 normalized fluorescence
CCGGCTGAGCCATCGTATTAATAGCTAAGATTACTATATCGACG | 0.0938 log2 normalized fluorescence
CCGGCTTAAACGTGTTATTAATAGCTAAGATTACTATATCGACG | 0.426 log2 normalized fluorescence

Sequence | binding signal
CCGGCGGACACGTCGTATTAATAGCTAAGATTACTATATCGACG | 0.287 log2 normalized fluorescence
CCGGCTAACACGTGGAATTAATAGCTAAGATTACTATATCGACG | 0.812 log2 normalized fluorescence
CCGGCCGCGACGTGGTATTAATAGCTAAGATTACTATATCGACG | 0.471 log2 normalized fluorescence
CCGGCTGAACGTGAGTATTAATAGCTAAGATTACTATATCGACG | 0.437 log2 normalized fluorescence
CCGGCTCACACGTGGTATTAATAGCTAAGATTACTATATCGACG | 0.998 log2 normalized fluorescence
CCGGCTGACACGGCGTATTAATAGCTAAGATTACTATATCGACG | 0.188 log2 normalized fluorescence
CCGGCTGAGCTCCCGTATTAATAGCTAAGATTACTATATCGACG | 0.0359 log2 normalized fluorescence
CCGGCTGAGGGACGGTATTAATAGCTAAGATTACTATATCGACG | 0.0602 log2 normalized fluorescence
CCGGCAGACACGTGGTGTTAATAGCTAAGATTACTATATCGACG | 0.826 log2 normalized fluorescence
CCGGCTTACACGTGGTTTTAATAGCTAAGATTACTATATCGACG | 0.721 log2 normalized fluorescence
CCGGCTATAACGTGGTATTAATAGCTAAGATTACTATATCGACG | 0.627 log2 normalized fluorescence
CCGGCTGGCACGTGGCATTAATAGCTAAGATTACTATATCGACG | 0.721 log2 normalized fluorescence
CCGGCGATCACGTGGTATTAATAGCTAAGATTACTATATCGACG | 0.946 log2 normalized fluorescence
CCGGCTGACACGTGACCTTAATAGCTAAGATTACTATATCGACG | 0.633 log2 normalized fluorescence
CCGGCTTACACGTGTTATTAATAGCTAAGATTACTATATCGACG | 1.05 log2 normalized fluorescence
CCGGCGGACACGTGGTATTAATAGCTAAGATTACTATATCGACG | 0.99 log2 normalized fluorescence
CCGGCCGACATGTGGTATTAATAGCTAAGATTACTATATCGACG | 0.663 log2 normalized fluorescence
CCGGCTTACATGTGGTATTAATAGCTAAGATTACTATATCGACG | 0.625 log2 normalized fluorescence
CCGGCTGACCATTGGTATTAATAGCTAAGATTACTATATCGACG | 0.0788 log2 normalized fluorescence
CCGGCTGAAATAGTGTATTAATAGCTAAGATTACTATATCGACG | 0.0457 log2 normalized fluorescence
CCGGCCGACACGCGGTTTTAATAGCTAAGATTACTATATCGACG | 0.82 log2 normalized fluorescence
CCGGCTGAGGTGACGTATTAATAGCTAAGATTACTATATCGACG | 0.0346 log2 normalized fluorescence

Sequence | binding signal
CCGGCAATCTAGTCTACTTAATAGCTAAGATTACTATATCGACG | 0.0163 log2 normalized fluorescence
CCGGCTGACTAGTAGTATTAATAGCTAAGATTACTATATCGACG | -0.00827 log2 normalized fluorescence
CCGGCTACTATGCCATGTTAATAGCTAAGATTACTATATCGACG | 0.159 log2 normalized fluorescence
CCGGCACACACGTGGTATTAATAGCTAAGATTACTATATCGACG | 0.804 log2 normalized fluorescence
CCGGCCGACACGTGCTTTTAATAGCTAAGATTACTATATCGACG | 0.852 log2 normalized fluorescence
CCGGCTTACACATGCTATTAATAGCTAAGATTACTATATCGACG | 0.812 log2 normalized fluorescence
CCGGCATCCACGTGGTATTAATAGCTAAGATTACTATATCGACG | 0.471 log2 normalized fluorescence
CCGGCTGAGCATATGTATTAATAGCTAAGATTACTATATCGACG | 0.395 log2 normalized fluorescence
CCGGCTGATCCCCCGTATTAATAGCTAAGATTACTATATCGACG | 0.0512 log2 normalized fluorescence
CCGGCTGGCACGAGGTTTTAATAGCTAAGATTACTATATCGACG | 0.697 log2 normalized fluorescence
CCGGCCATCACGTGGTATTAATAGCTAAGATTACTATATCGACG | 0.764 log2 normalized fluorescence
CCGGCTGACACGTAGTGTTAATAGCTAAGATTACTATATCGACG | 0.396 log2 normalized fluorescence
CCGGCTGAGGTAATGTATTAATAGCTAAGATTACTATATCGACG | 0.138 log2 normalized fluorescence
CCGGCCGACACATGGTTTTAATAGCTAAGATTACTATATCGACG | 0.635 log2 normalized fluorescence
CCGGCTGACACGTGTGTTTAATAGCTAAGATTACTATATCGACG | 0.7 log2 normalized fluorescence
CCGGCTGAGAGTACGTATTAATAGCTAAGATTACTATATCGACG | 0.142 log2 normalized fluorescence
CCGGCTGAATCAATGTATTAATAGCTAAGATTACTATATCGACG | 0.252 log2 normalized fluorescence
CCGGCTGAACCTACGTATTAATAGCTAAGATTACTATATCGACG | 0.131 log2 normalized fluorescence
CCGGCTGACGACACGTATTAATAGCTAAGATTACTATATCGACG | 0.2 log2 normalized fluorescence
CCGGCTGAACGGTTGTATTAATAGCTAAGATTACTATATCGACG | 0.123 log2 normalized fluorescence
